Experimental data from PubChem BioAssay AID1159580 (chemical genetic matrix, 2015).
Hit rate of the full screen: of about 5,500 compounds, about 2,000 (36%) were called active. Another 18% or so got no clear call; they are omitted. No stated cut-off is given here; in the data, active means normalized growth mostly below about 0.91 (no sharp cut-off); inconclusive means no clear call, values can overlap the other calls; inactive means mostly above about 0.92. The list shows a part of the results.

Assay: chemical genetic growth profiling, strain panel (AID 1159580);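 further: tested at 20 µM; growth read once vehicle control cultures reached saturation at 30 °C; 1 = growth at the plate median or of vehicle wells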
Conditions: S. cerevisiae deletion strains, growth OD

Measured: normalized growth

CC(=O)OC1CCC2(O)CC1(C)CCC1C2CC1(C)C (stereo not given)
inactive: locus YAL021C, strain ccr4, stronger effect = lower value 1 | locus YAL026C, strain drs2, stronger effect = lower value 1.05 | locus YAL030W, strain snc1, stronger effect = lower value 1.02 | locus YBL061C, strain skt5, stronger effect = lower value 1.02 | locus YBR009C, strain hhf1, stronger effect = lower value 1.03 | locus YBR021W, strain FUR4, stronger effect = lower value 1 | locus YBR023C, strain chs3, stronger effect = lower value 1.02 | locus YBR171W, strain sec66, stronger effect = lower value 1.03 | locus YBR229C, strain ROT2, stronger effect = lower value 0.949 | locus YBR231C, strain swc5, stronger effect = lower value 1.05 | locus YBR279W, strain paf1, stronger effect = lower value 1.01 | locus YCL011C, strain gbp2, stronger effect = lower value 1.03 | locus YCL016C, strain dcc1, stronger effect = lower value 1.02 | locus YCL029C, strain bik1, stronger effect = lower value 0.974 | locus YCL061C, strain MRC1, stronger effect = lower value 1.02 | locus YCL069W, strain vba3, stronger effect = lower value 1.03 | locus YCR088W, strain abp1, stronger effect = lower value 1.02 | locus YDL005C, strain med2, stronger effect = lower value 1.02 | locus YDL035C, strain GPR1, stronger effect = lower value 0.958 | locus YDL040C, strain nat1, stronger effect = lower value 1.02 | locus YDL074C, strain BRE1, stronger effect = lower value 0.989 | locus YDL101C, strain DUN1, stronger effect = lower value 0.992 | locus YDL185W, strain tfp1, stronger effect = lower value 0.968 | locus YDL192W, strain arf1, stronger effect = lower value 0.981 | locus YDR001C, strain nth1, stronger effect = lower value 1.02 | locus YDR069C, strain doa4, stronger effect = lower value 1.03 | locus YDR101C, strain arx1, stronger effect = lower value 0.973 | locus YDR137W, strain rgp1, stronger effect = lower value 0.988 | locus YDR159W, strain sac3, stronger effect = lower value 1.06 | locus YDR162C, strain NBP2, stronger effect = lower value 0.938 | locus YDR195W, strain ref2 1.01 | locus YDR297W, strain sur2, stronger effect = lower value 1.01 | locus YDR318W, strain mcm21, stronger effect = lower value 0.977 | locus YDR334W, strain swr1, stronger effect = lower value 1.03 | locus YDR335W, strain msn5, stronger effect = lower value 1.04 | locus YDR388W, stronger effect = lower value 0.965 | locus YDR392W, strain spt3, stronger effect = lower value 0.955 | locus YDR502C, strain sam2, stronger effect = lower value 1.02 | locus YEL003W, strain gim4, stronger effect = lower value 1.04 | locus YEL037C, strain rad23, stronger effect = lower value 1.02 | locus YEL061C, strain CIN8 (second series), stronger effect = lower value 1.03 | locus YER015W, strain faa2, stronger effect = lower value 1.02 | locus YER016W, strain bim1, stronger effect = lower value 1.03 | locus YER110C, stronger effect = lower value 0.973 | locus YER111C, strain swi4, stronger effect = lower value 1.02 | locus YER155C, strain BEM2 (second series), stronger effect = lower value 1.05 | locus YER155C, strain BEM2, stronger effect = lower value 0.982 | locus YER167W, strain BCK2, stronger effect = lower value 0.975 | locus YFR010W, strain ubp6, stronger effect = lower value 1.04 | locus YGL078C, strain dbp3, stronger effect = lower value 1.02 | locus YGL086W, strain mad1, stronger effect = lower value 0.996 | locus YGL167C, strain pmr1, stronger effect = lower value 1.02 | locus YGL173C, strain kem1, stronger effect = lower value 1.04 | locus YGL227W, strain vid30, stronger effect = lower value 1.03 | locus YGL240W, strain doc1, stronger effect = lower value 1.03 | locus YGL248W, strain PDE1, stronger effect = lower value 1.01 | locus YGL253W, strain hxk2, stronger effect = lower value 1.07 | locus YGR135W, strain pre9, stronger effect = lower value 1.07 | locus YGR229C, strain SMI1, stronger effect = lower value 0.914 | locus YGR252W, strain gcn5, stronger effect = lower value 1.05 | locus YHR013C, strain ard1, stronger effect = lower value 1.03 | locus YHR027C, strain rpn1, stronger effect = lower value 1.02 | locus YHR079C, strain IRE1 (second series), stronger effect = lower value 0.982 | locus YHR094C, strain hxt1, stronger effect = lower value 0.976 | locus YHR129C, strain ARP1, stronger effect = lower value 0.988 | locus YHR142W, strain chs7, stronger effect = lower value 1.03 | locus YHR200W, strain rpn10, stronger effect = lower value 0.999 | locus YIL066C, strain RNR3, stronger effect = lower value 0.961 | locus YIL073C, strain SPO22, stronger effect = lower value 1.03 | locus YIL125W, strain kgd1, stronger effect = lower value 0.986 | locus YIR030C, strain dcg1, stronger effect = lower value 0.972 | locus YJL092W, strain hpr5, stronger effect = lower value 1.03 | locus YJL095W, strain BCK1 (second series), stronger effect = lower value 1.04 | locus YJL095W, strain BCK1, stronger effect = lower value 1.02 | locus YJL115W, strain asf1, stronger effect = lower value 1.01 | locus YJL129C, strain trk1, stronger effect = lower value 1.01 | locus YJL134W, strain LCB3, stronger effect = lower value 0.974 | locus YJL154C, strain vps35, stronger effect = lower value 1.03 | locus YJL164C, strain tpk1, stronger effect = lower value 1 | locus YJL166W, strain qcr8, stronger effect = lower value 1.03 | locus YJL168C, strain set2, stronger effect = lower value 0.991 | locus YJL187C, strain SWE1 (second series), stronger effect = lower value 1.01 | locus YJL187C, strain SWE1, stronger effect = lower value 1.03 | locus YKL009W, strain mrt4, stronger effect = lower value 0.976 | locus YKL068W, stronger effect = lower value 0.984 | locus YKL085W, strain MDH1 (second series), stronger effect = lower value 0.979 | locus YKL085W, strain MDH1, stronger effect = lower value 0.979 | locus YKL160W, strain elf1, stronger effect = lower value 1.01 | locus YKL190W, strain CNB1, stronger effect = lower value 0.981 | locus YKR001C, strain vps1, stronger effect = lower value 0.977 | locus YKR026C, strain gcn3, stronger effect = lower value 1.03 | locus YKR091W, strain srl3, stronger effect = lower value 1.02 | locus YLL001W, strain dnm1, stronger effect = lower value 1 | locus YLL026W, stronger effect = lower value 1.01 | locus YLL041C, strain sdh2, stronger effect = lower value 1.02 | locus YLR027C, strain aat2, stronger effect = lower value 1.05 | locus YLR039C, strain RIC1, stronger effect = lower value 0.945 | locus YLR058C, strain SHM2, stronger effect = lower value 0.978 | locus YLR102C, strain apc9, stronger effect = lower value 0.996 | locus YLR221C, strain rsa3, stronger effect = lower value 1.05 | locus YLR258W, strain gsy2, stronger effect = lower value 1.04 | locus YLR262C, strain YPT6 (second series), stronger effect = lower value 1.03 | locus YLR268W, strain sec22, stronger effect = lower value 0.943 | locus YLR320W, strain mms22, stronger effect = lower value 1.05 | locus YLR330W, strain CHS5, stronger effect = lower value 0.987 | locus YLR342W, strain FKS1 (second series), stronger effect = lower value 0.97 | locus YLR342W, strain FKS1, stronger effect = lower value 1.02 | locus YLR357W, strain rsc2, stronger effect = lower value 1.03 | locus YLR370C, strain arc18, stronger effect = lower value 1.02 | locus YLR371W, strain rom2, stronger effect = lower value 1.02 | locus YLR384C, strain iki3, stronger effect = lower value 1.01 | locus YLR418C, strain cdc73, stronger effect = lower value 1.04 | locus YML016C, strain PPZ1, stronger effect = lower value 0.974 | locus YML032C, strain rad52, stronger effect = lower value 0.985 | locus YML120C, strain ndi1, stronger effect = lower value 0.999 | locus YML124C, strain tub3, stronger effect = lower value 0.982 | locus YMR058W, strain fet3, stronger effect = lower value 1.04 | locus YMR078C, strain ctf18, stronger effect = lower value 0.997 | locus YMR125W, strain sto1, stronger effect = lower value 0.998 | locus YMR129W, stronger effect = lower value 1.02 | locus YMR205C, strain PFK2, stronger effect = lower value 1.04 | locus YMR223W, strain ubp8, stronger effect = lower value 1.02 | locus YMR231W, strain pep5, stronger effect = lower value 1.02 | locus YMR263W, strain SAP30, stronger effect = lower value 0.984 | locus YMR307W, strain GAS1, stronger effect = lower value 0.926 | locus YNL067W, strain RPL9B, stronger effect = lower value 1.01 | locus YNL071W, strain lat1, stronger effect = lower value 1.03 | locus YNL209W, strain ssb2, stronger effect = lower value 1.01 | locus YNL233W, strain BNI4, stronger effect = lower value 1.05 | locus YNL248C, strain rpa49, stronger effect = lower value 1.03 | locus YNL250W, strain rad50, stronger effect = lower value 0.956 | locus YNL271C, strain bni1, stronger effect = lower value 0.991 | locus YNL298W, strain CLA4, stronger effect = lower value 0.967 | locus YNL307C, strain MCK1, stronger effect = lower value 1.01 | locus YNL322C, strain KRE1 (second series), stronger effect = lower value 1.01 | locus YNR049C, strain mso1, stronger effect = lower value 1.05 | locus YNR052C, strain pop2, stronger effect = lower value 1.04 | locus YOL006C, strain TOP1, stronger effect = lower value 0.973 | locus YOL012C, strain htz1 0.722 | locus YOL147C, strain pex11, stronger effect = lower value 0.985 | locus YOR001W, strain rrp6, stronger effect = lower value 1.06 | locus YOR061W, strain CKA2, stronger effect = lower value 0.957 | locus YOR069W, strain VPS5, stronger effect = lower value 0.983 | locus YOR070C, strain gyp1, stronger effect = lower value 1.03 | locus YOR080W, strain dia2, stronger effect = lower value 1.02 | locus YOR083W, strain WHI5, stronger effect = lower value 1.06 | locus YOR106W, strain vam3, stronger effect = lower value 1.02 | locus YOR136W, strain idh2, stronger effect = lower value 0.992 | locus YOR144C, strain elg1, stronger effect = lower value 0.988 | locus YOR184W, strain ser1, stronger effect = lower value 0.909 | locus YOR265W, strain rbl2, stronger effect = lower value 1.02 | locus YOR270C, strain vph1, stronger effect = lower value 1.13 | locus YOR290C, strain snf2, stronger effect = lower value 1.03 | locus YOR316C, strain cot1, stronger effect = lower value 0.992 | locus YPL051W, strain arl3, stronger effect = lower value 1.01 | locus YPL055C, strain LGE1, stronger effect = lower value 0.932 | locus YPL078C, strain atp4, stronger effect = lower value 1 | locus YPL106C, strain sse1, stronger effect = lower value 0.991 | locus YPL240C, strain hsp82, stronger effect = lower value 1.02 | locus YPL241C, strain CIN2, stronger effect = lower value 0.997 | locus YPR119W, strain clb2, stronger effect = lower value 0.989 | locus YPR141C, strain kar3, stronger effect = lower value 0.977 | locus YPR163C, strain tif3, stronger effect = lower value 0.989 | locus YPR167C, strain met16, stronger effect = lower value 0.993 | strain wtn01, stronger effect = lower value 0.958
